Results on 20 compounds are retold here after PubChem BioAssay (NCI).

The panel holds about 79,000 compounds, 15% with a hit somewhere; the sample as a whole holds those more often. Unmarked numbers belong to inactive results. Active and inactive are the calls of the source. Rule as the data show it: active = growth inhibition above about 70%; inactive = the rest.

The nature of test [1]: NCI Yeast Anticancer Drug Screen. Data for the rad50 strain (AID 155).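 Also: 0% = growth of vehicle-only cultures of the same strain.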 The conditions noted are these: S. cerevisiae rad50 strain growth inhibition; at 50.0 µM; active compounds read high. Summed up: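 Growth of the mutant yeast was measured after compound exposure and referenced to vehicle-treated cultures.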
A short description of test [2]: NCI Yeast Anticancer Drug Screen. Data for the mec2-1 strain (AID 157). The conditions noted are these: S. cerevisiae mec2-1 strain, at 50.0 µM, active compounds read high. Summed up:
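Cells of the genetically defined mec2-1 yeast strain are incubated with test compound. Inhibition of growth is calculated against vehicle-treated controls.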

The nature of test [3]: NCI Yeast Anticancer Drug Screen. Data for the sgs1 mgt1 strain (AID 161).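 Also: 0% = growth of cultures given vehicle only.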 The conditions noted are these: S. cerevisiae sgs1 mgt1 strain, at 50.0 µM, active compounds read high. Summed up:
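Test agents were incubated with a DNA-repair-mutant yeast strain. Growth was then read and compared against vehicle-treated controls.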

The nature of test [4]: NCI Yeast Anticancer Drug Screen. Data for the cln2 rad14 strain (AID 165).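 Also: 0% = growth equal to vehicle treated cultures.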 The conditions noted are these: S. cerevisiae cln2 rad14 strain, at 50.0 µM, active compounds read high. Summed up: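 The screen exposed genetically defined yeast (cln2 rad14) to test compounds and scored growth inhibition relative to vehicle-treated controls.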
Test [5] is described as follows: NCI Yeast Anticancer Drug Screen. Data for the bub3 strain (AID 167). The conditions noted are these: S. cerevisiae bub3 mutant strain, at 50.0 µM, active compounds read high. Summed up: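 Whole-cell yeast assay. The mutant strain was incubated with compounds, and growth inhibition was determined by comparison with vehicle-treated cells.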
Test [6] in a line: NCI Yeast Anticancer Drug Screen. Data for the mlh1 rad18 strain (AID 175). The conditions noted are these: S. cerevisiae mlh1 rad18 strain growth inhibition; at 50.0 µM; active compounds read high. Summed up:
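Compound-treated yeast growth, normalised to vehicle controls. Strain bears defined DNA repair mutations.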

For the compound `CCCCCCCCC(Br)C(Br)CCCCCCCC(=O)N(CCCC)CCCC` (stereo not given), the growth inhibition is 36.9% in test [1]; 10.6% in test [2]; 2.05% in test [3]; -5.45% in test [4]; 13.8% in test [5]; 8.3% in test [6].

Regarding `O=C(O)c1ccc(S(=O)(=O)c2cccc(Cl)c2)cc1`, the growth inhibition is 0.85% in test [1]; 7.8% in test [2]; 8.65% in test [3]; -18.7% in test [4]; -16.1% in test [5]; 6.45% in test [6].

With `CCCCCCCC(=O)N1C2CN3C4=C(C(=O)C(N)=C(C)C4=O)C(COC(N)=O)C3(OC)C21` (stereo not given), the growth inhibition in test [1] is 18.6%; in test [2], 13.1%; in test [3], 30.4%; in test [4], 20.8%; in test [5] it was 19.1%; in test [6] it was 47.1%.

Regarding `CCCOC(=O)c1cccnc1C(=O)OCCC`, the growth inhibition in test [1] is -0.2%; in test [2], -10.2%; in test [3], 1.5%; in test [4], -22.4%; in test [5], -2.5%; in test [6], -6.4%.

Regarding `CCCCNC(C)(C)CSS(=O)(=O)O`, the growth inhibition in test [1] is -12.9%; in test [2], -23.3%; in test [3], -22.2%; in test [4], -59.8%; in test [5], 4.1%; in test [6], -14.6%.

On to `Clc1cc2ncn(C3CCCO3)c2cc1Cl` (stereo not given), for which the growth inhibition is 6.3% in test [1]; 5.1% in test [2]; 3% in test [3]; 5.95% in test [4]; 49% in test [5]; 11.8% in test [6].

Take `BrCCCCCCCCCBr`: the growth inhibition in test [1] is 9.75%; in test [2] it was -3.35%; in test [3], 1.05%; in test [4], 12.9%; in test [5], -16.6%; in test [6], 29.1%.

For the compound `C[OH2+].[Cl][Cu+].[Cl][Cu+].[NH-]CCC([OH2+])CC[NH-]`, the growth inhibition was -9.1% in test [1]; -12.2% in test [2]; -14.4% in test [3]; -57.5% in test [4]; -2.8% in test [5]; 8.2% in test [6].

Consider `Cc1cc(C)c(-c2no/c(=N\S(=O)(=O)c3ccc(Cl)cc3)o2)c(C)c1`, for which the growth inhibition in test [1] was -10%; in test [2], -4.1%; in test [3] it was 0.75%; in test [4] it was 26%; in test [5], -13.1%; in test [6] it was 3.85%.

In the case of `CC(O)CN1CCN(CCN(CC(C)O)CC(C)O)CC1` (stereo not given), the growth inhibition in test [1] was -16.1%; in test [2], -24.2%; in test [3], -3.7%; in test [4], -2%; in test [5], -9.4%; in test [6] it was -19.6%.

In the case of `CCCC(CC)=C(c1ccc(OC(C)=O)cc1)c1ccc(OC(C)=O)cc1`, the growth inhibition in test [1] was 44.4%; in test [2], 24.3%; in test [3] it was 51.5%; in test [4], 38.9%; in test [5], 31%; in test [6] it was 54.7%.

As for `CCC(CC)OCc1ccccc1`, the growth inhibition in test [1] is 12.1%; in test [2], 9.4%; in test [3] it was 6.6%; in test [4] it was 5.5%; in test [5], 0.55%; in test [6], 1.1%.

As to `N#CC1(Cc2ccccc2[N+](=O)[O-])c2ccccc2C2C(N1C(=O)c1ccccc1)C2(Cl)Cl` (stereo not given), the growth inhibition in test [1] was -2.5%; in test [2], 23.7%; in test [3] it was 9.7%; in test [4], -4.3%; in test [5] it was 3.15%; in test [6] it was 6.95%.

Take `Cc1nc(C(Cl)(Cl)Cl)nc(C(Cl)(Cl)Cl)n1`: the growth inhibition in test [1] was 19.9%; in test [2] it was 47%; in test [3], 27.2%; in test [4], 9%; in test [5], 18.4%; in test [6], 20.4%.

Regarding `COC(=O)C1OC(O[C@H]2CC[C@]3(C)[C@H]4CC=C5[C@@H]6CC(C)(C)CC[C@]6(C(=O)OC6OCC(O)C(O)C6OC6OC(C)C(OC7OCC(OC8OCC(O)C(O)C8O)C(O)C7O)C(O)C6O)[C@H](O)C[C@@]5(C)[C@]4(C)CC[C@H]3C2(C)C)C(O)C(O)C1O` (stereo not given in full), the growth inhibition in test [1] was 26.3%; in test [2] it was 17%; in test [3], 10.3%; in test [4], 11.9%; in test [5], 42.6%; in test [6] it was 32.2%.

As to `CCN(CC)C(=S)N/N=C/c1ccccn1`, the growth inhibition in test [1] was 89.5% (active); in test [2], 92% (active); in test [3], 91% (active); in test [4], 89.2% (active); in test [5], 89.8% (active); in test [6], 90.3% (active).

Turning to `CC(C)C1CC(C)(C)C2CC3OC(C(C)C)CC(C)(C)C3CC2O1` (stereo not given), the growth inhibition in test [1] is -12.1%; in test [2], -3%; in test [3] it was 2.75%; in test [4], -2.65%; in test [5], -10.3%; in test [6], 1.35%.

`CC1CC[N+]2(C)CCCC12` (stereo not given): the growth inhibition in test [1] was 1.1%; in test [2] it was -4.4%; in test [3] it was -5.3%; in test [4], -39.3%; in test [5], -23.9%; in test [6], -12.4%.

As for `CN(C)CCCNC(=O)NCCCCCCNC(=O)NCCCN(C)C`, the growth inhibition in test [1] is 13.1%; in test [2] it was -9.85%; in test [3], 31.7%; in test [4], 18.4%; in test [5], 32.4%; in test [6], 19%.

Consider `COc1cccc(C2c3cc4c(cc3OC(C)(O)C2C)OCO4)c1OC` (stereo not given), for which the growth inhibition in test [1] is 22.6%; in test [2], 4.05%; in test [3], 39.5%; in test [4], 13.9%; in test [5], 24.8%; in test [6] it was 21.6%.
